Laboratory results from paper PMC4336329 (PLoS ONE, 2015).
Screen size: about 310,000 compounds; about 14,000 (4.5%) showed an effect of 50% or more. Effects have a minus sign here. This is one part of a sample in which strong results are shown more often than they occur.

Biological target: human ether-à-go-go-related gene (hERG) potassium channel (human, UniProt Q12809)
Assay: primary screen, population patch clamp on CHO cells stably expressing hERG; higher = less effect of the substance
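Note: peak tail current of the secondary pulse compared with the same well before compound.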

Sequence of human ether-à-go-go-related gene (hERG) potassium channel (Q12809 whole entry, looked up): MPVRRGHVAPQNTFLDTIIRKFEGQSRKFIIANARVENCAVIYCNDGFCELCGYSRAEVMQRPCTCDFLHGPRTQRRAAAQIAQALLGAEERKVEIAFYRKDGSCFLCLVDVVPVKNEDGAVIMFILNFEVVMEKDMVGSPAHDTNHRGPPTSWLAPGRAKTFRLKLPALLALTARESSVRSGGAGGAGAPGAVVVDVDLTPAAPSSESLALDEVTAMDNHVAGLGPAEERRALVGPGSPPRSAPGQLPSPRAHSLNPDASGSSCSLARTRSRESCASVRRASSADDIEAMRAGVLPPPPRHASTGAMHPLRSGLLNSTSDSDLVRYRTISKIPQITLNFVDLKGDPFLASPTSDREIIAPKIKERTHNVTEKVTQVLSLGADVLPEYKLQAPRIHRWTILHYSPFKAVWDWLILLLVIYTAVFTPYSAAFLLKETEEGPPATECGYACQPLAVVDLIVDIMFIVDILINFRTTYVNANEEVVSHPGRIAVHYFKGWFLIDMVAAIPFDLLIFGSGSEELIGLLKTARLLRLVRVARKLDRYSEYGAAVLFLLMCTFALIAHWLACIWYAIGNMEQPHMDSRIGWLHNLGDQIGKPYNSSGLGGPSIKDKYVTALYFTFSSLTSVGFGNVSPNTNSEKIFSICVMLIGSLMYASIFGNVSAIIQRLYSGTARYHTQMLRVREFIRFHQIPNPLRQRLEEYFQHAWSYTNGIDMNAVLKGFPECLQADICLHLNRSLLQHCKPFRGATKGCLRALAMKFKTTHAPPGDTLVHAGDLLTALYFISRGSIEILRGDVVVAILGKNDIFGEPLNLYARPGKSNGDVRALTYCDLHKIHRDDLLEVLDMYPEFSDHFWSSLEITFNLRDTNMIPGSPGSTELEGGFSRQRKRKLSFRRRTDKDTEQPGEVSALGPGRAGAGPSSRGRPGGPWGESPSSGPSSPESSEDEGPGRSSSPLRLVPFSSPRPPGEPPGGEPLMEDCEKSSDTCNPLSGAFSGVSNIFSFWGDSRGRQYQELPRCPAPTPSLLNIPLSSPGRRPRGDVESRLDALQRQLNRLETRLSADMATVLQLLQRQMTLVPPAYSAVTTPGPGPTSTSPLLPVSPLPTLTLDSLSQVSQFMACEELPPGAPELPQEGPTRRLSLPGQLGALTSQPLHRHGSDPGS

Structure (SMILES)	hERG current change (%, negative = inhibition) at 10uM
CCOC(=O)C1=CN(c2cccc(F)c2)C=C(C(=O)OCC)C1c1cc(OC)c(O)c([N+](=O)[O-])c1	-3.91%
COc1ccccc1C(=O)Nc1ccnn1C1CCN(Cc2ncc[nH]2)CC1	-16.3%
CCc1ccc2oc(=O)cc(CN3CCCCC3C)c2c1.Cl (stereo not shown)	-16.7%
COc1ccc(/C=N\N=C(N)N)cc1.O=[N+]([O-])O	-1.01%
CCOC(=O)C1(Cc2ccccc2)CCN(C2Cc3ccccc3C2)CC1	-66.4%
COc1ccc2cc(C(=O)C3CCCN(Cc4cnc(C)s4)C3)ccc2c1 (stereo not shown)	-28.8%
O=C(O)c1ccc(NC(=S)NC(=O)C(c2ccccc2)c2ccccc2)cc1	-6.52%
COc1ccccc1N1CCN(CC(=O)Nc2ccc(C)c(F)c2)CC1	-23.1%
CCCc1cc(NCCCN2CCOCC2)n2c(nc3ccccc32)c1C#N	-75.7%
Clc1ccc(OCCN2CCCCC2)cc1Cl.O=C(O)C(=O)O	-42.1%
CCCCN1CCN=C1N(C)C	12%
CC(C)CCN1CCN(Cc2ccc(Oc3ncccn3)cc2)CC1CCO (stereo not shown)	-9.21%
COC(=O)CSc1nnc(CNc2ccc(Cl)cc2)n1Cc1ccccc1	-54.7%
OC(Cn1c2ccccc2c2ccccc21)C[n+]1cccc2ccccc21.[O-][Cl+3]([O-])([O-])[O-] (stereo not shown)	-33.5%
O=C(NCc1ccccc1)c1ccc(N2CCC3(CC2)CC(c2ccccc2)=NO3)c([N+](=O)[O-])c1	5.28%
Cc1cc(NC(=O)c2ccc3nc(-c4ccccc4)c(-c4ccccc4)nc3c2)no1	6.59%
Cc1oc(-c2ccc(Cl)cc2)nc1CN1CCCC(C(=O)NC2CC2)C1 (stereo not shown)	-81.3%
O=C(/C=C/c1ccco1)N1CCC(Cc2ccccc2)CC1	4.42%
COc1c(C)cc(C(=O)C2CCCN(C(=O)c3cc(C)nc(C)n3)C2)cc1C (stereo not shown)	7.89%
CCC1CCCCN1CCNC(=O)CNS(=O)(=O)c1ccc2nc(C)sc2c1 (stereo not shown)	10.5%
NS(=O)(=O)c1cccc(NC(=O)COC(=O)CCc2ccccc2)c1	17%
COc1ccc(OCC(=O)N2CCN(C(=O)c3ccc(F)cc3)CC2)cc1	-20.2%
Cc1cc(C)c(C(=O)C(C)OC(=O)Cn2cnc3c2c(=O)n(C)c(=O)n3C)cc1C (stereo not shown)	-17.6%
COc1ccc(N2CCN(C(=O)CNC(=O)Cc3ccc(Cl)cc3)CC2)cc1	-8.38%
COc1cc(OC)cc(Oc2ccc(S(=O)(=O)N3CCCCC3)cc2[N+](=O)[O-])c1	1.5%
